# Screening data as filed in PubChem.
# G9a inh: G9a (human) methyltransferase inhibition; Q96KQ7; G9a H3K9 monomethylation, AlphaScreen, 2 h; Potency, µM (doses to about 102 µM), for inactives: top-dose activity, negative = inhibition, actives largely listed as inhibitors; 350,000 tested, 8.8% active; AID 504332; also: % is scaled to controls: 0 for no effect and ±100 for the full control effect; nearly all actives have a fitted effect of over 75% in size
# Target sequence (Q96KQ7 913-1193 limits assumed): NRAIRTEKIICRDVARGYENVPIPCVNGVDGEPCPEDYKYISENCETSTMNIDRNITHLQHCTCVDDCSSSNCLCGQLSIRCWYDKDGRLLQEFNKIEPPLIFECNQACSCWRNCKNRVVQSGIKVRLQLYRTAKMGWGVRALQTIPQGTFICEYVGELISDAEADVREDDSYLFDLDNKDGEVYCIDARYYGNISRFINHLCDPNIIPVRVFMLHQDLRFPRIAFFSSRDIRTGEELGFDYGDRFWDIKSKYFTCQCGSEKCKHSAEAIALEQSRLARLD
#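 Enzyme 20 nM + cpd, 15 min RT; add b-H3K9 pep 500 nM / SAM 20 uM; 2 h RT; anti-H3K9me1 Ab 0.5 ug/mL + SA donor / anti-rabbit acceptor beads 20 ug/mL each, 10 min; AlphaScreen read.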
# HP1b binding inh: inhibitors of HP1-beta chromodomain binding to methylated histone tails; P83916; AlphaScreen HP1-beta / biotin-H3K9me3 peptide binding; Potency, µM (series often up to 114 µM), without a hit: at the top dose activity change, negative = inhibition, most hits filed as inhibitors; 390,000 tested, 0.56% active; also: nearly all actives have a fitted effect of over 70% in size
# Target sequence (P83916 whole entry, looked up): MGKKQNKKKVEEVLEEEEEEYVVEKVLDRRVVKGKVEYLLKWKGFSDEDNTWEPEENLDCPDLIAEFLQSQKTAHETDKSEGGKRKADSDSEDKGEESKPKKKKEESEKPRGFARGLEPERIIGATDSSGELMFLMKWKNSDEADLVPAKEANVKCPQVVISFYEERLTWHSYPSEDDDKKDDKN
#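 AlphaScreen: HP1-beta (50 nM) preformed 30 min with biotin-H3(1-18)K9me3 peptide (50 nM) in PBS pH 7.4, 0.01% Tween-20. Compound added for 30 min at RT, then streptavidin donor/nickel chelate acceptor beads (10 ug/mL) for 30 min.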
# 12-LOX inh: blocks human arachidonate 12S-lipoxygenase; purified 12hLO, xylenol orange hydroperoxide absorbance; 580,000 tested, 1.1% active; AID 1671190; P18054; Potency, µM (titrated, usually from 108 µM), for the others: top-dose activity change, negative = inhibition, most hits filed as inhibitors; also: % is scaled to controls: 0 for no effect and ±100 for the full control effect
#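 Purified human 12hLO at 150 nM in 25 mM Hepes, 0.01% Triton X-100, pH 7.0, preincubated 15 min at room temperature with compound. Reaction started with 40 uM arachidonic acid, 30 min at room temperature. Hydroperoxide measured by Fe-xylenol orange, 573/405 nm absorbance ratio.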
# Sfp PPTase inh: blocks B. subtilis Sfp PPTase activity; Biochemical Sfp PPTase activity, qHTS; Potency, µM, inactives show largest response in the series, negative = inhibition, hits mostly inhibitors; AID 1490; 310,000 tested, 3.5% active;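 also: the enzyme is Sfp with the accession as filed and its product quenches rhodamine fluorescence; 0% = enzyme reaction without inhibitor and -100% = no enzyme wells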
#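 Step 1, compound plus 15 nM Sfp-PPTase, 15 min, room temperature. Step 2, add rhodamine-CoA (5 uM) and BHQ-2-YbbR (12.5 uM). Step 3, read 525/598 nm fluorescence at 0 and 30 min.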
# JMJD2A Tudor: inhibitors of human JMJD2A Tudor domain; 390,000 tested, 4.4% active; AlphaScreen JMJD2A-Tudor / H3K4me3 peptide binding; AID 504339; Potency, µM (top dose mostly 114 µM), without a hit: top-dose activity change, negative = inhibition, actives largely listed as inhibitors; O75164; also: % is scaled to controls: 0 for no effect and ±100 for the full control effect; nearly all actives have a fitted effect of over 50% in size
# BAZ2B block: inhibitors of human BAZ2B bromodomain; Q9UIF8; AlphaScreen BAZ2B-H3K14Ac peptide displacement; Potency, µM (highest dose often 114 µM), for inactives: at the highest dose activity change, negative = inhibition, most hits filed as inhibitors; 360,000 tested, 4.4% active; also: % is scaled to controls: 0 for no effect and ±100 for the full control effect; nearly all actives have a fitted effect of over 60% in size
#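 BAZ2B (50 nM) with biotin-H3(5-23)K14Ac peptide (50 nM) in PBS pH 7.4, 0.01% Tween-20, preformed 30 min, then compound 30 min at room temperature; top concentration 110uM. AlphaScreen streptavidin donor/nickel chelate acceptor beads (10 ug/mL final), 20 min dark, signal read.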
# Active calls of the source: *; ? = inconclusive; . = not tested or not shown; ! = a repeat was not active; [ ] = remark or other dose. This is a sample that favours compounds with a hit; in the whole collection about 8.7% have one here. Calls follow the shape of the dose curve; as a rule, active = well fitted curve in the direction sought with a large enough effect; inconclusive = small, poorly fitted or top-dose-only effect, or another doubt; inactive = no such curve, though single readings can be large; an effect the other way counts as inactive or inconclusive. Potency is read from the fitted curve at half-maximal effect.
SMILES,G9a inh,HP1b binding inh,12-LOX inh,Sfp PPTase inh,JMJD2A Tudor,BAZ2B block
Cc1ccc(-c2cn(-c3ccccc3)c(=S)[nH]2)cc1C,44.7µM*,?,35.5µM*,-24.2%,?,31.6µM*
CCCNC(=O)N1CCCCCC1CN1CCC(OC)CC1 (centres undefined),.,.,17.0%,.,.,.
Cc1cn(CC(=O)N2CCOCC(O)C2)c(=O)[nH]c1=O (centres undefined),.,.,54.9%,.,.,.
O=C(NNc1cc(Cl)cc(Cl)c1)c1cccs1,28.2µM*,46.5%,?,-7.3%,-8.3%,-16.1%
Cc1cc(C)c2c(CC(=O)Nc3ccc(S(=O)(=O)Nc4nc(C)cc(C)n4)cc3)coc2c1,14.1µM*,19.8%,-15.0%,.,-35.1%,-32.0%
O=C(c1ccc(Cl)cc1)N(CC1CCOC1)C1CC1 (centres undefined),.,.,65.6%,.,.,.
CN1C(=O)/C(=C2\SC(N)=NC2=O)c2ccccc21,?,-6.1%,?,56.2µM*,?,-29.9%
O=C(O)c1cc(NS(=O)(=O)c2ccc(N3CCOCC3)c([N+](=O)[O-])c2)cc(C(=O)O)c1,-8.7%[59 µM],37.7%,-28.8%,20.3%,6.0%[57.1 µM],2.2%
COc1ccc(CNCC(O)(c2ccc(Cl)cc2)c2ccc(Cl)cc2)cc1OC,-2.3%,12.5%,?,44.7µM*,-25.4%,-10.3%
Cc1oc(-c2ccccc2)nc1CC(=O)Nc1ccccc1Cl,.,.,-4.1%,.,.,.
O=C(Cc1c[nH]c(=O)[nH]c1=O)NC(c1cnc2ccccc2c1)C1CC(O)C1 (centres undefined),.,.,7.1%,.,.,.
CC(C)NC(=O)C[C@@H]1C[C@H]2O[C@H](CNCc3cnccc3Cl)[C@@H](O)[C@H]2O1,.,.,-24.9%[176 µM],.,.,.
Cc1sc2nc(-c3cccnc3)[nH]c(=O)c2c1-c1ccccc1,11.2µM*,-11.8%,?,44.7µM*,-17.2%,.
CCc1ccc(NC(=O)CCc2nc3sc4c(c3c(=O)[nH]2)CCCC4)cc1,-33.7%,30.3%,?,.,-30.3%,-36.8%
COc1ccc(-c2ccc(CCC(=O)O)n2NC(=O)c2cccs2)cc1,14.1µM*,-2.8%,-5.8%,-12.3%,-27.3%,-22.6%
COc1ccc(-c2cnc(C)o2)cc1S(=O)(=O)Nc1ccc(C)c(N(C)C)c1,?,23.2%,-16.9%,.,?,50.1µM*
CCn1cc(C(=O)O)c(=O)c2cc(F)c(N3CCN(C(=S)NC(=O)c4ccc(Br)cc4)CC3)cc21,6.8%,-4.8%,-17.2%,3.8%,-14.3%[11.4 µM],31.6µM*
COc1ccc(-c2csc(NC3=NCCCCC3)n2)cc1,-9.2%[59 µM],31.7%,7.5%,-16.5%,-8.5%,-15.7%
CCCCC1(C)Cc2ccccc2C(=S)N1 (centres undefined),-3.1%[59 µM],1.6%,?,15.7%,-30.9%,4.3%
COc1ccc(NS(=O)(=O)c2ccc3oc(=O)ccc3c2)cc1,.,59.3%,?,9.5%,3.9%,-3.1%
Cc1ccc(S(=O)(=O)c2nc(-c3ccco3)oc2SC(C)c2ccccc2)cc1 (centres undefined),?,19.8%,?,.,-19.1%,-19.9%
CCOc1ccccc1N1C(=O)CC(Sc2n[nH]c(-c3ccccc3)n2)C1=O (centres undefined),1.58µM*,12.6µM*,-21.1%,35.5µM*,1.41µM*,?
Cc1ccnc(NC(=O)c2cc(-c3ccncc3)nc3ccccc23)c1,.,.,16.1%,.,.,.
COC(=O)N/N=C/c1cc(C)n(-c2cccc3ccccc23)c1C,-17.4%[59 µM],?,-6.9%,-9.6%,?,79.4µM*
CC(C)N1CCN(Cc2cccc(-c3ccco3)c2)CC1CCO (centres undefined),25.1µM*,-12.0%,3.7%,-3.5%,-18.1%,-31.2%
SMILES,G9a inh,HP1b binding inh,12-LOX inh,Sfp PPTase inh,JMJD2A Tudor,BAZ2B block
COCCN=C1Sc2nc3ccc(C)cc3cc2CN1Cc1ccco1,?,41.4%,-8.4%,44.7µM*,-23.6%,?
COc1cc2cc(CN(Cc3nnnn3Cc3ccccc3)CC3CCCO3)c(=O)[nH]c2cc1OC (centres undefined),0.0%[59 µM],32.9%,-19.0%,56.2µM*,-15.8%,21.9%
Cc1ccccc1CC(=O)NCC(C)C,.,.,-5.1%,.,.,.
NC1CCc2nn(CC(=O)NCCc3nc4ccccc4[nH]3)c(=O)n2CC1 (centres undefined),.,.,32.4%,.,.,.
O=C(CSc1nc2ccccc2c(=O)n1-c1ccccc1)N1CCCC1,50.1µM*,32.4%,-16.2%,3.8%,-2.4%,-15.4%
O=C(CC[C@@H]1CNC(=O)[C@@H]2C[C@H](NCc3ccc(F)cc3)CN12)NCc1ccc(F)cc1,.,.,16.7%,.,.,.
Cc1ccc(N(CCC#N)C(=O)CSc2cc(C)c3ccccc3n2)cc1,.,.,-8.5%,.,.,.
CCNC(=O)N(C)Cc1nc(-c2ccc(C)cc2)no1,.,.,56.3%,.,.,.
COCC(=O)N1CCN(C(=O)c2cccc(F)c2)C[C@H]1C(=O)OC,.,.,20.2%[176 µM],.,.,.
CCC(c1nnnn1CCc1ccccc1)N1CCN(c2ccc(OC)cc2)CC1 (centres undefined),11.2µM*,-4.9%,4.2%,1.6%,-32.8%,?
CCOc1ccccc1N1CCN(CC(=O)Nc2nc(C)c(C(=O)N(C)C)s2)CC1,.,1.0%,?,-5.5%,14.1µM*,-6.2%
COc1ccc(NC(=O)COc2cccc(-c3nnc4n3CCCC4)c2)cc1,.,.,3.7%,.,.,.
CSc1nc(NCCN(C)C)c2sc3nc(-c4ccco4)c4c(c3c2n1)CCC4,.,?,0.0%,.,89.1µM*,.
S=C(/N=c1/sccn1Cc1ccccc1)NC1CC1,50.1µM*,1.6%,?,-11.6%,-31.8%,56.2µM*
O=C(NC1(c2ccccc2)CCC1)c1cc(=O)[nH]c2ccccc12,.,.,11.2µM*,.,.,.
CCn1c(SCC(=O)NCc2ccco2)nnc1-c1ccncc1,-29.4%,.,.,10.6%,.,-24.7%
COc1cc(Br)c(C(N)C(=O)O)cc1OC (centres undefined),.,.,0.8%,.,.,.
CCc1ccc2occ(CC(=O)N(Cc3ccc(N(C)C)cc3)C3CCS(=O)(=O)C3)c2c1 (centres undefined),12.6µM*,?,2.1%,.,39.8µM*,20µM*
Cc1ccccc1-c1n[nH]c(=S)o1,12.6µM*,38.7%,?,-17.0%,?,-34.6%
COc1ccc(-c2cc(N3CCCN(C(=O)c4ccccc4Cl)CC3)n[nH]2)cc1,.,.,66.6%,.,.,.
CCCSc1cc(N2CCN(C)CC2)nc(-c2ccc(OC)cc2)n1,50.1µM*,-25.4%,-74.0%,-11.3%,?,50.1µM*
Clc1ccc(SCCn2ccnc2)cc1,31.6µM*,?,?,-17.6%,3.55µM*,56.2µM*
CSc1nnc(N2C(=O)C(O)=C(C(=O)c3ccco3)C2c2ccccc2)s1 (centres undefined),39.8µM*,-0.8%[57 µM],?,-23.1%,?,?
